hcDAF12 agonist: activators of H. contortus DAF-12 nuclear receptor; HEK293 hcDAF-12 lit1-tk-luc reporter, luminescence; 0% DMSO, 100% Δ7-dafachronic acid; activation, % at 6.8 µM; actives 1.4% (n = 370,000); AID 652067;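 active means activation above the mean of all tested compounds plus 3 SD, cut at about 5.5% in these data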
hgDAF12 agonist: activates the H. glycines DAF-12 receptor ligand-binding domain; AID 687014; actives 1.8% (n = 370,000); HEK293 GAL4-hgDAF12 UAS-luciferase reporter, agonist luminescence; normalized to butyrate control; activation, % at 6.8 µM;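 active means activation above a cutoff set at the mean of all screened compounds plus 3 SD, cut at about 10% in these data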
ssDAF-12 act: S. stercoralis DAF-12 activation, primary screen; HEK293 ssDAF-12/GRIP1 lit1-tk-luc reporter, luminescence; % of 3 µM dafachronic acid response; activation, % at 6.8 µM; actives 1% (n = 370,000); AID 652126;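 active means activation above the mean over all tested compounds plus 3 SD, cut at about 0.9% in these data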
DAX1 inh-1: DAX1 (NR0B1) inhibition, primary screen | HEK293T StAR-luciferase reporter, SF-1/DAX-1 repression relief | inhibition, % at 6.8 µM | actives 1.1% (n = 370,000) | AID 652010;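 active means inhibition above the mean over all tested compounds plus 3 SD, cut at about 3.6% in these data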;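 further: higher inhibition means more luminescence from relief of DAX-1 repression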
DAX1 inh-2: inhibits human nuclear receptor DAX1 | HEK293 Gal4-DAX1 luciferase reporter, luminescence | actives 0.99% (n = 340,000) | inhibition, % at 6.75 µM | P51843 | AID 504766;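 active means inhibition above the mean over all tested compounds plus 3 SD, cut at about 4.2% in these data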;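 further: inhibition shows as a rise in luminescence from relieved DAX1 repression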
DAX1 inh confirm: confirmation of human DAX1 (NR0B1) inhibitors; AID 652134; shares compounds with DAX1 inh-1; inhibition, % at 6.8 µM; actives 87% (n = 2,400); HEK293T StAR-promoter luciferase reporter, SF-1/DAX-1 repression;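 active means inhibition above the average of every tested compound plus 3 SD, cut at about 3.8% in these data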;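 further: active compounds raise luminescence by relieving repression of the StAR reporter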
Target sequence (P51843 whole entry, looked up): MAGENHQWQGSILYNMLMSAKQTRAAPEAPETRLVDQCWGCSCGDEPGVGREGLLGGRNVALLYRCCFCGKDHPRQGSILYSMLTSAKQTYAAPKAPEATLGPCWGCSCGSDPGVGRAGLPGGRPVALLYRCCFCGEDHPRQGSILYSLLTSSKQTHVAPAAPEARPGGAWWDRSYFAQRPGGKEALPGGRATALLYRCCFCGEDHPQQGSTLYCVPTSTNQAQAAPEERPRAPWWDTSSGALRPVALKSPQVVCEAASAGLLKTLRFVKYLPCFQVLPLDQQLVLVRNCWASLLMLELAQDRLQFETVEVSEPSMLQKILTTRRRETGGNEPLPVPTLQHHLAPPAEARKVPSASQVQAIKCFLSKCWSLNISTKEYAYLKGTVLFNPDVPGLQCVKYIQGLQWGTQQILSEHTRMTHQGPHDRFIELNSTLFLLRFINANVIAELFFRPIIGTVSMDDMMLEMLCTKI
SF1 mutant ctr: nonselective inhibitor or artifact in SF-1 mutant DAX1 counter-screen. shares compounds with DAX1 inh-1. HEK293 StAR-luciferase, SF-1 AF2 mutant, luminescence. inhibition, % at 6.8 µM. actives 78% (n = 2,400);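 active means inhibition above the mean of all tested compounds plus 3 SD, cut at about 3% in these data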
Numbers stand for hits; – = inactive; · = no result shown; ! = repeats disagree. Hits are enriched below; roughly 4.1% of the tested compounds scored in any of these assays.

SMILES | hcDAF12 agonist | hgDAF12 agonist | ssDAF-12 act | DAX1 inh-1 | DAX1 inh-2 | others
C/C(=N\NC(=O)c1ccccc1)c1c(O)n(C2CCCCC2)c(=O)[nH]c1=O | – | – | – | 6.0 | – | DAX1 inh confirm=–;SF1 mutant ctr=–
COC(=O)C1CC(OC(C)=O)C(=O)[C@H]2C1(C)CC[C@H]1C(=O)OC(c3ccoc3)CC12C (some centres undefined) | – | – | – | – | ·
CC1CCCCN1CC(O)c1c[nH]c2ccccc12 (centres undefined) | 6.4 | – | – | – | –
CC(C)C[C@H]1N=C(c2ccccc2)c2ccccc2N(CC(=O)NC(C)(C)C)C1=O | – | – | – | – | ·
O=c1cc(CN2CCNCC2)nc2sccn12 | – | – | – | – | 4.9
O=C(NCCN1CCC2(CC1)C(=O)NCN2c1ccccc1)c1cccs1 | – | – | – | – | ·
c1ccc(-c2nc(N3CCOCC3)s[n+]2-c2ccccc2)cc1 | – | 12 | – | – | –
O=C(c1cc2cc3ccc(Cl)cc3nc2o1)N1CCC2(CC1)OCCO2 | – | – | – | – | –
C=C1C(C)C2C(Cc3ccccc3)NC(=O)C23C(OC(C)=O)C=CC(C)(O)CC(C)CC=CC3C1O (centres undefined) | – | – | – | 3.8 | 4.2
O=C1C(=O)N(c2ccccc2)P(=O)(N(CCCl)CCCl)N1c1ccccc1 | – | 12 | – | 8.1 | – | DAX1 inh confirm=6.2;SF1 mutant ctr=3.0
COc1ccc(C(=O)C2CCCN(CCc3ccccc3)C2)cc1OC (centres undefined) | – | – | – | 6.3 | · | DAX1 inh confirm=6.0;SF1 mutant ctr=3.7
CC(=O)C1=C(C)OC2=C(C(=O)CCC2)[C@@]12C(=O)N(C)c1ccccc12 | – | – | – | – | ·
CCC(C)N1C(=O)/C(=C\c2cc3c4c(c2)CCCN4CCC3)C(=O)NC1=S (centres undefined) | – | – | – | – | –
Cc1cc(C)cc(NC(=O)CCNC(=O)N2C[C@H]3C[C@@H](C2)c2cccc(=O)n2C3)c1 | – | – | – | – | 4.3
Nc1ccc2ccccc2c1 | – | – | 0.9 | – | –
Cc1ccc(OCCOc2cccc(C=C3C(=O)NC(=O)NC3=O)c2)c(C)c1 | – | 11 | 1.4 | – | –
CC(NC(=O)OCc1ccccc1)[P+](=O)O (centres undefined) | – | – | – | – | ·
Cc1cccc(C(C)c2cnc[nH]2)c1C (centres undefined) | – | – | – | – | ·
C=C1[C@@H](C)[C@H]2[C@H](Cc3ccccc3)NC(=O)[C@]23OC(=O)/C=C/[C@H](O)CCC[C@@H](C)C/C=C/[C@H]3[C@@H]1O | – | – | – | – | –
Cc1ccc(N)c(C(=O)c2ccc(Br)cc2)c1 | – | – | – | – | –
O=C1NC(=O)C(=Cc2ccc(OCCOc3ccc([N+](=O)[O-])cc3)cc2)C(=O)N1 | – | – | – | – | –
Cc1ccc(N)c(N)c1 | – | – | – | 6.6 | – | DAX1 inh confirm=5.5;SF1 mutant ctr=3.2
CCC(C)N1C(=O)/C(=C\c2ccc(N3CCCCCC3)cc2)C(=O)NC1=S (centres undefined) | – | – | 5.5 | – | –
O=C(CN1C(=O)[C@@H](Cc2ccc(O)cc2)N=C(c2ccccc2)c2ccccc21)NC1CCCCC1 | – | – | – | – | ·
COC(=O)c1c2[n+](cc3cc(OC)c(OC)cc13)CCc1cc(OC)c(OC)cc1-2 | – | – | – | – | 4.5
SMILES | hcDAF12 agonist | hgDAF12 agonist | ssDAF-12 act | DAX1 inh-1 | DAX1 inh-2 | others
Nc1c2c(nc3sc4c(c13)CCCC4)CCCC2 | – | 11 | – | – | –
O=P(OCCCl)(OCCCl)OCCCl | – | – | – | – | ·
O=C(CNCc1c(F)cccc1F)N1CCC2(CC1)OCCO2 | – | – | – | – | ·
CSCCC(c1nnnn1C1CCCCC1)N1CCC2(CC1)C(=O)NCN2c1ccccc1 (centres undefined) | – | – | – | – | ·
CN1C(=O)c2ccccc2NC(=O)C1Cc1ccccc1 (centres undefined) | – | – | – | – | 4.9
Cc1ccc(-n2c(/C=C/c3ccccn3)nc3ccccc3c2=O)cc1 | – | – | – | – | –
COc1cc(C2c3cc4c(cc3CC3COC(=O)C32)OCO4)cc(OC)c1OC (centres undefined) | – | – | – | 4.4 | –
C=C1C(=O)C(C)=C2C(=O)N3Cc4[nH]c5ccccc5c4CC3(C(=O)OC)C12 (centres undefined) | – | – | – | – | ·
Nc1ccc(-c2ccccc2)cc1 | – | – | – | – | –
O=c1c2ccccc2nc(/C=C/c2ccccn2)n1-c1ccccc1 | – | 10 | – | – | –
C=C1[C@@H](C)C2[C@H](Cc3ccccc3)NC(=O)[C@]23[C@H](OC(C)=O)/C=C/[C@@](C)(O)C(=O)[C@@H](C)C/C=C/[C@H]3[C@@H]1O (some centres undefined) | – | – | – | 13 | · | DAX1 inh confirm=17;SF1 mutant ctr=–
CC1CCCCN1Cc1c[nH]c2ccccc12 (centres undefined) | – | – | – | – | –
CN1C(=O)C(Cc2ccccc2)C(=O)N(C)C1=O | – | – | – | – | –
CCOc1cc(C=C2C(=O)NC(=O)NC2=O)ccc1OS(=O)(=O)c1ccccc1 | · | · | · | · | –
NNCc1ccccc1 | – | – | – | 5.0! | – | DAX1 inh confirm=–;SF1 mutant ctr=2.9
CC(C)OC(=O)C1C(c2ccc(I)cc2)CC2CCC1N2C (centres undefined) | – | – | – | – | ·
CN1CCN(Cc2cc(=O)n3ccsc3n2)CC1 | – | – | – | – | –
COC1CC=C2CCN3CCC4=C(CC(=O)OC4)C23C1 (centres undefined) | – | – | – | – | ·
CN1CC[C@@H]2CN[C@H](c3ccccc3)C[C@@H]21 | – | – | – | – | ·
c1ccc(-c2nc3ccccc3nc2-c2ccc(CN3CCC(n4nnc5ccccc54)CC3)cc2)cc1 | – | – | – | – | ·
O=C(c1cc2cc(Cl)ccc2[nH]1)N1CCC2(CC1)OCCO2 | 6.4 | – | – | 4.6 | – | DAX1 inh confirm=–;SF1 mutant ctr=3.8
N#CCC[C@@H]1CC[C@]2(CCCN(Cc3ccccn3)C2)O1 | – | – | – | – | ·
C=C(C=O)CC1CC(O)[C@]2(C)OC3CC4OC5C[C@]6(C)O[C@]7(C)CCC8OC9C[C@]%10(C)OC%11C(C)=CC(=O)OC%11CC%10OC9C[C@@H](C)C8OC7CC6O[C@]5(C)C/C=C\C4OC3CC2O1 (some centres undefined) | – | – | – | · | ·
Cc1ccc2cc(C=C(C#N)C#N)c(Cl)nc2c1 | – | – | 1.4 | – | –
COCCO[C@H]1CC[C@@]2(C)C(=CCC3C2CC[C@@]2(C)C3CC[C@]2(C)O)C1 (some centres undefined) | – | 11 | – | – | –

Compound activity deposited in PubChem by The Scripps Research Institute Molecular Screening Center.
